Screening results: PubChem, National Center for Advancing Translational Sciences (NCATS)
TDP-43 yeast inh: rescues yeast growth from TDP-43 toxicity. AID 652104. Potency, µM (titrated, usually from 46.1 µM), usual class: activators. hit rate 1.8% among 410,000. TDP-43 expressing yeast growth rescue, BacTiter-Glo, 24 h; further: nearly all actives have a fitted effect of over 50% in size
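Galactose-induced TDP-43 yeast, OD600=0.02, compound pinned; 24 hr, 30 deg C; BacTiter-Glo luminescence for growth. Inhibitors of TDP-43 toxicity read as activators.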
FUS suppressor: suppressors of FUS proteinopathy in yeast; S. cerevisiae FUS-expressing, growth rescue, OD600, 24 h; Potency, µM (doses to about 76.6 µM), actives largely listed as activators; hit rate 0.24% among 390,000; AID 1347120; further: nearly all actives have a fitted effect of over 55% in size
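Yeast expressing FUS under galactose induction, OD 0.005 in 2% galactose medium; compounds in a dilution series, 24 h at 30C. Growth rescue by absorbance at 600 nm; CP55940 positive control, DMSO negative.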
aSyn yeast inh: alpha-synuclein toxicity inhibition in yeast; Yeast expressing alpha-synuclein, growth rescue, BacTiter-Glo, 24 h; AID 652106; hit rate 0.14% among 370,000; Potency, µM (series often up to 46.1 µM), hits mostly activators; further: nearly all actives have a fitted effect of over 65% in size
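Rescue of yeast growth: cells expressing toxic alpha-synuclein, induced in galactose at OD600 0.02, incubated with compound 24 h at 30 C. ATP luminescence quantified growth; inhibitors of toxicity appear as activators.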
Abeta rescue: restores growth of yeast expressing A-beta42 peptide | yeast expressing A-beta42, growth rescue, OD600, 48 h; response scale: 0% DMSO, 100% iron-clioquinol control | hit rate 0.063% among 410,000 | AID 1347071 | Potency, µM (series often up to 46.1 µM), hits mostly activators; further: nearly all actives have a fitted effect of over 55% in size
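Growth rescue measured by 600 nm absorbance after 48 h yeast culture at 30 C with compound. Values normalized between DMSO and an equimolar ferric chloride plus clioquinol control.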
Numbers stand for hits; i = inactive; ? = inconclusive; nt = no result given; ! = not confirmed by another sample; [ ] = another dose, or the depositor's remark. A selection: hits, their analogues and other compounds. The true share with any hit is near 2.1%. The call rests on the fitted dose curve; in most records, active means well fitted curve in the direction sought with a large enough effect; inconclusive means small, poorly fitted or top-dose-only effect, or another doubt; inactive means no such curve, though single readings can be large; an effect the other way counts as inactive or inconclusive.

SMILES	TDP-43 yeast inh	FUS suppressor	aSyn yeast inh	Abeta rescue
CC1CC(C)(C)N(C(=O)NC2CCCCC2)c2ccccc21 (configuration not stated)	14.1µM	nt	i	i
CC(Oc1ccc(Cl)cc1)C(=O)Nc1cccc(S(=O)(=O)N2CCCC2)c1 (configuration not stated)	i	i	i	i
COc1cccc(C(=O)OCC(=O)c2ccc(Br)s2)c1OC	1.8µM	i	i	i
Cc1ccc(C)c2nc3sc(C(=O)O)cc3cc12	14µM	i	i	i
CN(C)c1ccc(NC(=O)CN2CCC(N3CCCCC3)CC2)cc1	i	i	i	i
COc1cccc(NC(=O)CN(C)C(=O)/C=C/c2cn(-c3ccccc3)nc2-c2ccc(OC)c(OC)c2)c1	i	40µM	i	i
CCc1c(C)sc(NC(=O)C2CC(c3c(F)cccc3Cl)=NO2)c1C#N (configuration not stated)	20µM	i	i	i
C[C@H]1CN([C@@H](C)CO)C(=O)c2c(c3ccccc3n2C)-c2ccccc2CO[C@H]1CN(C)C(=O)[C@@H]1CCCN1C	i	i	i	i
COc1ccc(NC(=O)c2cn(-c3ccccc3)nc2-c2cc3ccccc3o2)cc1	i	i	i	i
COc1ccc(-c2nc(NC(=O)Cn3ccc(C(F)(F)F)n3)sc2C)cc1	35µM	i	i	i
O=C(c1ccc2c(c1)CCN2S(=O)(=O)c1ccccc1)N1CCN(c2ccc(F)cc2)CC1	?	18µM!	i	i
COc1ccc(/C(N)=N/OC(=O)c2cccc([N+](=O)[O-])c2C)cc1	7.1µM	i	i	i
COc1ccccc1C/C(N)=N/OC(=O)c1cccc([N+](=O)[O-])c1C	20µM	i	i	i
O=C(N/C=N/O)C1=NOC(CNc2ncc(C(F)(F)F)cc2Cl)C1 (configuration not stated)	15.8µM	i	i	i
CCCCCC1CCC(c2n[nH]c(=S)n2C)CC1 (configuration not stated)	14µM	i	i	?
O=S(=O)(Nc1cccc2cccnc12)c1ccc2ccccc2c1	nt	nt	18µM	nt
Cc1cc(C)cc(OCC(=O)NNC(=O)c2cc(C)[nH]n2)c1	i	i	i	i
Cc1nnc(NC(=O)c2ccc3ccccc3c2)o1	?	i	?	16µM
Cc1nc(-n2[nH]c3c(c2=O)CCCC3)[nH]c(=O)c1Cc1ccccc1	10µM	?	?	?
CC1CC(C)CN(C(=O)c2cc3cc(Br)cc(Br)c3o2)C1 (configuration not stated)	32µM	i	i	i
O=C(CSc1nc2ccc(Nc3nc(N4CCCC4)nc(N4CCCC4)n3)cc2s1)NCc1ccco1	20µM	i	i	i
COc1ccc([N+](=O)[O-])cc1NC(=O)CSc1ccccc1	i	i	i	i
N#Cc1nc(/C=C/c2ccc(F)cc2)oc1N1CCCCCC1	11.2µM	i	nt	i
CC(C)CC(NC(=O)C(NC(=O)OC(C)(C)C)C(C)C)C(N)=O (configuration not stated)	i	i	i	i
C=C(C1=CCN(S(=O)(=O)C(C)(C)C)[C@H]1CCO)c1ccccc1	i	i	i	i
SMILES	TDP-43 yeast inh	FUS suppressor	aSyn yeast inh	Abeta rescue
N#Cc1cc2c(nc1SCC(=O)O)CCCC2	i	i	i	i
Clc1cccc2sc(N3CCOCC3)nc12	i	i	i	i
O=C(c1ccccc1)c1ccccn1	i[0.397 µM]	i	i	i
O=C(NCc1ccccc1C(F)(F)F)C12CN(Cc3ccccc3)CC1C(c1ccc([N+](=O)[O-])cc1)=NO2 (configuration not stated)	i	?	i	i
Cc1ncc(CO)c2c1OC(C)(C)OC2	i	i	i	i
CCS(=O)(=O)CCSc1nc2ccccc2s1	i	i	i	i
N#Cc1ccc(C2=CC(=O)C[C@H](c3ccc4c(c3)OCO4)C2)cc1	18µM	?	i	i
CCCOc1ccccc1N1C(=O)CC(N(O)c2ccccc2)C1=O (configuration not stated)	i	i	i	i
Cc1ccc(S(=O)(=O)CCC(=O)c2cccc([N+](=O)[O-])c2)cc1	18µM	i	i	i
CCOc1ccc(CCNC(=O)c2c3c(nc4ccccc24)C(=O)N(C2CCCCC2)C3)cc1	i	i	nt	i
CCC(=O)N1CCN(c2ccccc2NC(=O)Cc2ccccc2)CC1	i	?	i	i
COc1cc2c(cc1OC)CN(C(=O)c1ccc(OC)c([N+](=O)[O-])c1)CC2	i	i	i	i
N/C(=N\OC(=O)c1cccc2ccccc12)c1cccnc1	20µM	i	i	i
O=C(Nc1cccc(C(F)(F)F)c1)c1cccnc1NCCO	i	i	i	i
CCOC(=O)N1CCN(C(=O)CN(C2CCCCC2)S(=O)(=O)c2ccc(C)cc2)CC1	?	i	i	i
O=C(Nc1ccc(Cl)cc1)c1cc2c(cc1O)[nH]c1ccccc12	3.98µM	i	i	i
COc1ccc(-c2nn3c(C4CCCCC4)nnc3s2)cc1OC	20µM	?	i	i
O=C(NCC1CCCO1)c1cc2ccccc2[nH]1 (configuration not stated)	i	i	i	i
COc1ccc(C(=O)NCc2ccc(F)cc2)cc1S(=O)(=O)N1CCCC1	i	i	i	i
Cc1ccc(Cn2cc(C(=O)c3ccc(C)cc3)c(=O)c3ccc(C)nc32)cc1	i	i	nt	i
Cc1cc(C)c(S(=O)(=O)N2CCN(C(=O)c3c(C)nn(-c4ccccc4)c3Cl)CC2)c(C)c1	i	nt	i	i
O=[N+]([O-])c1ccc(NC(=S)N2CCc3ccccc3C2)cc1	25.1µM	nt	?	i
Cc1cc(SCC(=O)OCC(=O)c2c(N)n(C)c(=O)n(C)c2=O)c(C)cc1Br	i	i	i	i
Cc1ccccc1NC(=S)N(Cc1ccccn1)Cc1ccccc1Cl	?	i	i	13µM
COc1ccc(CCNC(=O)c2ccc(CSc3ccc(Cl)cc3)o2)cc1OC	33µM	?	nt	nt
SMILES	TDP-43 yeast inh	FUS suppressor	aSyn yeast inh	Abeta rescue
COc1ccc(C#Cc2ccc3c(c2)O[C@H](CN(C)S(=O)(=O)c2ccccc2F)[C@H](C)CN([C@H](C)CO)S3(=O)=O)cc1	i	28µM	i	i
COc1ccccc1C(=O)OCc1cc(=O)n2ccsc2n1	16µM	i	i	i
Cc1ccsc1C(=O)Nc1n[nH]c(C(F)(F)F)n1	35.5µM	i	i	i
COc1ccc(OC)c(NC(=O)COC(=O)c2nc(Cl)ccc2Cl)c1	i	i	i	i
CCOC(=O)[C@@H]1[C@H]2COc3ccccc3[C@@H]2N2C(=O)N(c3ccc(F)cc3)C(=O)[C@]12C	i	i	i	i
COc1cc(/C=C/[N+](=O)[O-])ccc1OC(=O)/C=C/c1ccc(F)cc1	0.71µM	i	i	i
Cc1nnc(SC(C)C(=O)NCC2CCCO2)s1 (configuration not stated)	i	nt	i	i
COc1ccc(NC(=O)CSc2nnc(-c3cccs3)n2N)c(OC)c1	i	i	i	i
Cc1cc(C(=O)OCC(=O)NCc2ccc(F)cc2)c2ccccc2n1	i	i	i	i
Cc1cc(C(=O)Nc2c(F)cc(F)cc2Br)cs1	13µM	i	i	i
O=C(CN1CCSc2ccccc21)N1CCN(c2ccc(F)cc2)CC1	i	i	i	i
Cc1ccc(NC(=O)C2CCC(CNS(=O)(=O)c3cccc4nsnc34)CC2)c(C)c1 (configuration not stated)	i	i	nt	i
CCOC(=O)c1ccc(NC(=O)c2nc[nH]c2C(=O)NCCCCCNC(=O)OC(C)(C)C)cc1	i	?	i	i
COc1ccc(C(O)c2nc(-c3ccc(F)c(Cl)c3)cs2)cc1 (configuration not stated)	11µM	i	13µM	?
